The list is not random: actives were taken first. Their share in the collection is about 1.7%.
PLK1 kinase inh: PLK1 (human) kinase inhibition | P53350 | AID 619 | 97,000 compounds, 0.53% hits | recombinant PLK1 kinase, TR-FRET peptide phosphorylation | inhibition, % at 10 µM;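 active means inhibition of 50% or more in the single-concentration screen; inactive means inhibition below 50%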;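 further: 0% = DMSO max control and 100% = H-89 dihydrochloride min control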
FAK blocker: blocks human focal adhesion kinase activity; 97,000 compounds, 0.84% hits; AID 727; biochemical FAK kinase activity assay; inhibition, %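 (tested at 7 µM)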; Q05397; in the data active means inhibition above about 19%;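 further: 0% = DMSO and 100% = reference compound high control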
Target sequence (Q05397 whole entry, looked up): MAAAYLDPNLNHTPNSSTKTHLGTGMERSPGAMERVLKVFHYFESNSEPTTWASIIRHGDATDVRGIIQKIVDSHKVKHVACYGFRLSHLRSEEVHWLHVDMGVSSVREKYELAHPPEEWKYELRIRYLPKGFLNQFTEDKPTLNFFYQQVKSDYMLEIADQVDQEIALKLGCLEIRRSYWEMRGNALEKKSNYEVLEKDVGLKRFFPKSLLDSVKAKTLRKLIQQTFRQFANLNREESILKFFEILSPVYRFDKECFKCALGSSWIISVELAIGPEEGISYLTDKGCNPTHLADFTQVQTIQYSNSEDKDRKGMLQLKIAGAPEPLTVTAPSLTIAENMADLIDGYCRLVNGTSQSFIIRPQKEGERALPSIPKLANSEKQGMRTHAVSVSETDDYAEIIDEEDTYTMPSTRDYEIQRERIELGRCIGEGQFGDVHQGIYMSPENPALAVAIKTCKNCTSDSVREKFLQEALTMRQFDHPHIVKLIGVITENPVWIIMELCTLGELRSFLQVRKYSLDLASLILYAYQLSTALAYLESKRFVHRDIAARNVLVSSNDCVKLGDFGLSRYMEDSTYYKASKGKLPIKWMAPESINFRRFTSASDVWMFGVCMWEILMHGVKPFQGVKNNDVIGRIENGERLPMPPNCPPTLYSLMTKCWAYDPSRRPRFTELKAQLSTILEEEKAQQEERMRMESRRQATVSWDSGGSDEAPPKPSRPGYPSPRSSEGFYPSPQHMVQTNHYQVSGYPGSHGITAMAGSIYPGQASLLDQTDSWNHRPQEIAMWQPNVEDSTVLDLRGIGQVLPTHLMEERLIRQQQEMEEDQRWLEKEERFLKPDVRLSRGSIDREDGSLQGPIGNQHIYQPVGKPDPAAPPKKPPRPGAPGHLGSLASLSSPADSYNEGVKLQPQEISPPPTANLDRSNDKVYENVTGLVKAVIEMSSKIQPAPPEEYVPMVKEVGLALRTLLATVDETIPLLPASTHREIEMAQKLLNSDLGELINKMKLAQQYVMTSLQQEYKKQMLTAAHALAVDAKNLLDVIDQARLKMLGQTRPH
PTPN22 inh 2: LYP (human) phosphatase inhibition. Q9Y2R2. 96,000 compounds, 0.21% hits. recombinant LYP catalytic domain, DiFMUP fluorescence. inhibition, % at 2 µM. AID 640;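 active means inhibition at 2 µM at or above a set limit, the screen mean plus 3 SD, cut at about 24% in these data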;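 further: 0% = DMSO with enzyme and 100% = enzyme fully blocked by orthovanadate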
EphB4 antag: EphB4-ephrin-B2 interaction antagonism; inhibition, % at 7 µM; 97,000 compounds, 0.15% hits; EphB4 LBD / TNYL-RAW-Alexa532 peptide, fluorescence polarization; P54760; AID 720;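 active means inhibition above the screen-wide mean inhibition plus 3 SD, cut at about 15% in these data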;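 further: 0% = DMSO wells and 100% = excess unlabeled TNYL-RAW peptide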
PTPN22 act: LYP (human) phosphatase activation; recombinant LYP, DiFMUP fluorescence; 0 = plate median, 100 = signal doubled; Q9Y2R2; 96,000 compounds, 0.11% hits; activation, % at 2 µM;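 active means activation at 2 µM above a set limit, the mean plus 5 SD, cut at about 37% in these data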
Plk1 PBD FP: blocks phosphopeptide binding to human Plk1 polo box domain | 97,000 compounds, 0.13% hits | P53350 | inhibition, %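 (tested at about 20 µM)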 | AID 693 | Plk1 PBD phosphopeptide binding, fluorescence polarization; in the data active means inhibition above about 34%, passing the limit was not always enough
PLK1 confirm: confirmation of human PLK1 kinase inhibitors; 210 compounds, 20% hits; shares compounds with PLK1 kinase inh; recombinant PLK1 kinase, TR-FRET peptide phosphorylation; inhibition, % at 10 µM;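 active means inhibition at or above 50% in each of two repeat confirmation tests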;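 further: 0% = DMSO max control and 100% = H-89 kinase-blocked min control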
TR-FRET interf: counter-screen for Plk1 inhibitors: compound assay interference; 210 tested, under 10 active; shares compounds with PLK1 kinase inh; inhibition (interference), % at 10 µM; Plk1 TR-FRET assay interference, compound added post-reaction;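 active means both duplicate runs show 50% or greater inhibition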;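 further: 0% = DMSO max control and 100% = H-89 min control inhibited reaction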
Numbers without * were called inactive; . = not tested or not shown.

SMILES	PLK1 kinase inh	FAK blocker	PTPN22 inh 2	EphB4 antag	PTPN22 act	Plk1 PBD FP	PLK1 confirm	TR-FRET interf
O=C(Nc1cccnc1)c1cnn2cccnc12	76.2*	2.8	8.4	7.2	-7.2	1.2	62.5*	-51.7
Cc1ccc(N=C2C(=S)N(c3ccc(C)cc3)C(=N)N2/N=C/c2ccc(Cl)cc2)cc1	-13.4	-1.3	11.8	-3.0	-11.2	7.3	.	.
CC1=C(C(=O)OCc2ccccc2)C(c2cccnc2)n2ncnc2N1 (centres undefined)	36.3	-4.5	1.3	-2.3	-1.9	-14.7	.	.
CCCN(CCC)CCNC(=O)CS(=O)Cc1nc(-c2ccc(C)cc2)oc1C (centres undefined)	-13.1	2.1	-6.5	5.4	4.8	5.5	.	.
CCOC(=O)CSc1nc2ccccc2c(=O)[nH]1	72.3*	-3.1	.	-4.3	.	1.6	-9.0	-48.8
COCCn1c(SCC(=O)Nc2cc(C)on2)nnc1-c1c[nH]c2ccccc12	70.6*	-2.8	.	-3.2	.	-2.1	0.1	-51.2
O=S(=O)(NC12CC3CC(CC(C3)C1)C2)c1ccc(F)cc1	8.0	-2.8	-3.0	-5.4	3.9	10.0	.	.
CCCOc1ccc(N2C(=O)CC(N3CCC(c4nncn4CC)CC3)C2=O)cc1 (centres undefined)	-1.9	-0.3	2.6	3.6	-3.9	-1.0	.	.
CCOC(=O)c1sc2nc[nH]c(=O)c2c1C	78.8*	4.7	15.3	-5.7	-15.0	-23.1	73.0*	-15.5
Cc1cccc(N=Nc2c(N)n[nH]c2-c2ccc(Cl)cc2)c1	70.7*	-6.5	12.5	1.9	-8.2	-3.4	58.8*	-48.8
COc1cc2cc(CN(Cc3nnnn3Cc3ccco3)C3CCCCC3)c(=O)[nH]c2cc1OC	0.3	9.6	7.3	3.0	-7.6	-6.2	.	.
CCC(C)Sc1nnc(Cc2cc(=O)[nH]c(=O)[nH]2)n1-c1ccc(F)cc1 (centres undefined)	72.0*	-0.5	.	-6.7	.	15.9	-8.4	-49.2
O=C(Nc1cccnc1)c1ccc2snnc2c1	-9.8	0.8	-7.6	-2.2	6.1	-18.7	.	.
CCCCOC(=O)CCn1c(=S)oc2ccccc21	124.8*	-4.1	-16.8	1.9	14.3	13.0	-8.3	-52.5
Cc1[nH]n(-c2ccccc2)c(=O)c1C1(C(F)(F)F)C(=O)N(c2ccccc2)C2=C1C(=O)CC(C)(C)C2 (centres undefined)	-4.0	-3.4	-7.5	-3.6	6.5	8.0	.	.
CCc1cc(=O)oc2cc(OCC(=O)N(CC)CC)c(Cl)cc12	71.7*	-1.7	.	1.1	.	-4.9	-1.2	-57.2
CCOC(=O)CNC(c1ccccc1)c1cc(Br)ccc1NC(=O)OCC (centres undefined)	93.2*	-0.3	13.8	-2.4	-10.4	9.0	-1.1	-53.8
COCCn1c(SCc2cccnc2)nnc1-c1c[nH]c2ccccc12	75.1*	-1.2	.	-0.1	.	-20.5	-8.8	-47.3
CCOC(=O)C1=C(O)/C(=C\c2ccc(CNC(=O)C(=O)Nc3ccccc3)o2)N=C1C	-7.0	6.2	11.7	3.2	-10.9	-24.6	.	.
O=C(Cn1nc(C(F)(F)F)c2c1CCCC2)NCc1ccco1	-8.4	-0.3	12.3	1.6	-8.7	-23.0	.	.
O=c1cc(N2CCN(c3ccc(F)cc3)CC2)[nH]c(=O)n1Cc1ccc(F)cc1	-7.3	-4.1	-2.3	3.3	1.4	13.3	.	.
C=CCSc1nc(-c2ccccc2)c2cc(Cl)ccc2n1	77.8*	2.8	8.6	-1.4	-2.7	13.3	-9.1	-51.3
Cc1nc2c([nH]1)C1(CCN(Cc3ccccc3)CC1)C(C#N)=C(N)O2	70.1*	2.5	7.4	-1.9	-4.7	0.7	71.9*	-55.5
O=C(Oc1cccc(Nc2ncnc3ccccc23)c1)c1ccccc1Cl	-11.9	9.2	6.8	-7.9	-0.8	26.8	.	.
O=C(Nc1ncc2c(n1)-c1ccccc1CC2)c1ccc(Cl)cc1	122.6*	11.5	-0.7	0.8	3.5	-9.7	12.2	-45.5
COC(=O)C1C2C=CC3(CN(c4cccc(Cl)c4)C(=O)C13)O2 (centres undefined)	74.1*	-4.1	.	5.1	.	-33.9	-2.3	-50.4
C/C(=C/C(=O)NCc1ccccc1)C(=O)O	-9.0	-2.2	-2.7	-8.0	6.3	-14.4	.	.
COC(=O)c1[nH]c2ccc(Cl)cc2c1NC(=O)CN1CCC(C(N)=O)CC1	71.9*	1.1	3.7	3.7	-5.1	2.0	-10.2	-47.7

Assay outcomes: PubChem, several laboratories
